Experimental findings from PubChem BioAssay (NCATS) are described below.

Inconclusive results are not listed. A number with no mark means an inactive call. Active and inactive are the calls of the source. The call rests on the fitted dose curve.
On the % scale 0 is the no-effect control and ±100 the full control effect.

The target of the assay is Nucleoprotein (Lymphocytic choriomeningitis virus (strain Armstrong)) (UniProt P09992). As to the kind of experiment: qHTS for Inhibitors of the Functional Ribonucleoprotein Complex (vRNP) of Lymphocytic Choriomeningitis Arenaviruses (LCMV): LCMV Primary Screen - GLuc reporter signal (AID 1347086). Further: nearly all actives have a fitted effect of over 70% in size. As to conditions: LCMV minigenome vRNP cell assay, Gaussia luciferase reporter; series mostly up to 57.5 µM; activity change, negative = inhibition: at the top concentration.
Nucleoprotein (Lymphocytic choriomeningitis virus (strain Armstrong)), sequence (P09992 whole entry, looked up): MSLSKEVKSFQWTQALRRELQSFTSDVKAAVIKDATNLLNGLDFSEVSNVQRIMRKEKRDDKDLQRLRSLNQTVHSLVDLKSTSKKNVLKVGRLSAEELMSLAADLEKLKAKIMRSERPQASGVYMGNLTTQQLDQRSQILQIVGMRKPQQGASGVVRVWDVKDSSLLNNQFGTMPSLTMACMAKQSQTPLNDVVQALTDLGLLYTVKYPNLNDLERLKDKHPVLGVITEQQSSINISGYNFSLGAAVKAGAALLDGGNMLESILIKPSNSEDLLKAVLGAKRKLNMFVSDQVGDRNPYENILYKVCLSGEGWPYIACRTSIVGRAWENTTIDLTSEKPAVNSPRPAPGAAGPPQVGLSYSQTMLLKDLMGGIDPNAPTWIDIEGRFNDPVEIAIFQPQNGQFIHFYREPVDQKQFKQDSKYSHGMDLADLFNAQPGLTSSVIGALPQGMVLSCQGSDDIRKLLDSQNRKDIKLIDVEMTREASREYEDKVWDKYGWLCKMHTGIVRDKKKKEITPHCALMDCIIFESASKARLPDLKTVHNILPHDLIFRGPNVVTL
On to `Nc1c(CC(=O)O)cccc1C(=O)c1ccc(Br)cc1`, for which the “activity change, negative = inhibition” value was 4.43%.

Consider `O=C(O)c1cn(C2CC2)c2cc(Cl)c(F)cc2c1=O`, for which the “activity change, negative = inhibition” value was 16.8%. With `CN(C)CCC(c1ccccc1)c1ccccn1` (stereo not drawn), the Potency result is “inactive”. Regarding `CCN(CCCc1ccccc1)CCCc1ccccc1`, the “activity change, negative = inhibition” value is 3.76%. Turning to `C[C@@H]1C[C@H]2[C@@H]3CCC4=CC(=O)C=C[C@]4(C)[C@@]3(F)[C@@H](O)C[C@]2(C)[C@H]1C(=O)CO`, the “activity change, negative = inhibition” value was 54.6%. Take `CC1=C(C)C(=O)C(C(CCCCCC(=O)O)c2ccccc2)=C(C)C1=O` (stereo not drawn): the Potency entry is “inactive”. With `CCN(CC)C(=O)N1CCN(C)CC1`, the “activity change, negative = inhibition” value was 5.85%. Turning to `C#C[C@]1(O)CC[C@H]2[C@@H]3CCC4=CC(=O)CC[C@@H]4[C@H]3CC[C@@]21C`, the “activity change, negative = inhibition” value is 24.8%. For `C/C(=C(/OCCOc1ccc(Cl)cc1)c1ccc(Cl)cc1Cl)n1ccnc1`, the “activity change, negative = inhibition” value is 3.47%. As to `C[C@]12C=CC(=O)C=C1CC[C@H]1[C@@H]3C[C@@H](O)[C@](O)(C(=O)CO)[C@@]3(C)C[C@H](O)[C@@]12F`, the Potency result was “inactive”. On to `C[C@@]12CCC[C@H]1[C@@H]1CC[C@H]3C[C@@H](O)CC[C@]3(C)[C@H]1CC2`, for which the “activity change, negative = inhibition” value is 34%. Regarding `Cc1c(F)cc2c(=O)c(C(=O)O)cn3c2c1CCC3C` (stereo not drawn), the “activity change, negative = inhibition” value is 7.93%. For `O=c1[nH]c2ccccc2c(=O)n1CCCl`, the “activity change, negative = inhibition” value is 10.2%. As for `OC[C@H]1O[C@@H](OCCc2ccc(O)cc2)[C@H](O)[C@@H](O)[C@H]1O`, the “activity change, negative = inhibition” value was 2.24%.

Turning to `COC(=O)c1cc(S(N)(=O)=O)ccc1OC`, the “activity change, negative = inhibition” value was -0.39%. For the molecule `O=C(NCCCN1CCOCC1)c1ccc(Cl)cc1`, the “activity change, negative = inhibition” value is 0.26%. Regarding `CC(C)N=C(N)/N=C(\N)Nc1ccc(Cl)cc1`, the “activity change, negative = inhibition” value was -2.22%. For the molecule `CC(=O)OCC(=O)[C@@]12N=C(C)O[C@@H]1C[C@H]1[C@@H]3CCC4=CC(=O)C=C[C@]4(C)[C@H]3[C@@H](O)C[C@@]12C`, the “activity change, negative = inhibition” value is 14.1%.
